D3 ag – qHTS of D3 Dopamine Receptor Agonist: qHTS | D(3) dopamine receptor (Homo sapiens), P35462 | 410,000 compounds, 0.58% hits | max activation, % | D3R DiscoveRx beta-arrestin cells, luminescence, 90 min; in the data active = max activation above about 30%
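Cells at 1500/well, incubated overnight, then treated with pinned compounds (dopamine as control) for 90 min at 37 degrees C. DiscoveRx reagent added for 30 - 60 minutes at room temperature; luminescence read.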
D1 antag – Antagonist of Human D 1 Dopamine Receptor: qHTS. 360,000 compounds, 3.2% hits. HEK293 TREx D1 cells, calcium flux, dopamine EC80; stronger effect = lower value. activity change, negative = inhibition, % at 10 µM. D(1A) dopamine receptor (Homo sapiens), P21728; in the data active = activity change below about -30%
Target sequence (P21728 whole entry, looked up): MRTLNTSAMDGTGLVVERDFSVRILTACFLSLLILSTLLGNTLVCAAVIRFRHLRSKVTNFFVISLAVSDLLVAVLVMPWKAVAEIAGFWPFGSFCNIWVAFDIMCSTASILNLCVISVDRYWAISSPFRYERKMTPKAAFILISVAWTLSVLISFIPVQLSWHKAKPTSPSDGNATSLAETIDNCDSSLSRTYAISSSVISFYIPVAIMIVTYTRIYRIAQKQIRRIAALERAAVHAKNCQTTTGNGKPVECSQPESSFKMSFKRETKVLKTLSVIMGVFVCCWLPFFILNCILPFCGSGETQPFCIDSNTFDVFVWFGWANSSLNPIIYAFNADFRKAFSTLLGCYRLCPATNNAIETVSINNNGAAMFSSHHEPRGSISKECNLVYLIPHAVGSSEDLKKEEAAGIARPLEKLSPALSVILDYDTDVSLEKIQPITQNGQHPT
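HEK293 T-REx cells expressing inducible, force-coupled D1 receptor; no-wash Ca dye, 30–90 min RT. Cmpd → 180 s read at 1 Hz → EC80 DA → 180 s read.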
DRD3 antagonist – qHTS of D3 Dopamine Receptor Antagonist: qHTS | D(3) dopamine receptor (Homo sapiens), P35462 | D3R cells, DiscoveRx beta-arrestin luminescence, antagonist mode; stronger effect = lower value | max response, negative = inhibition, % | 360,000 compounds, 2.5% hits; in the data active = max response below about -50%; inconclusive = no clear call, values can overlap the other calls
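Cells plated overnight at 1500 cells/well, then exposed to library compounds with dopamine controls for 90 minutes at 37 degrees C. DiscoveRx reagent added for 30–60 minutes at room temperature; luminescence read, quantitative HTS format.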
D1 potentiator – Potentiators of Human D1 Dopamine Receptor: qHTS; potentiation, % at 10 µM; HEK293 TREx D1 cells, calcium flux, dopamine EC20 potentiation; D(1A) dopamine receptor (Homo sapiens), P21728; AID 504651, 2011; 360,000 compounds, 0.036% hits; in the data active = potentiation above about 30%
D1 ag – Allosteric Agonists of the Human D1 Dopamine Receptor: qHTS; D(1A) dopamine receptor (Homo sapiens), P21728; HEK293 T-REx D1 cells, calcium flux, agonist mode; activation, % at 2 µM; 360,000 compounds, 1% hits; AID 504660, 2011; in the data active = activation above about 30%
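Inducible HEK293 T-REx D1 cells, force-coupled to calcium signalling, were plated at 4000 cells/well with tetracycline and held overnight at 30 C. After no-wash calcium dye loading, compound-evoked calcium rise over 180 s flagged agonists.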
Numbers stand for hits; - = inactive; ? = inconclusive; . = no result shown. Rows were chosen to be rich in hits. Some 6% of all compounds tested hit in one or more screens of this group.

SMILES	D3 ag	D1 antag	DRD3 antagonist	D1 potentiator	D1 ag
CC(C)=CC1C(C(=O)OCN2C(=O)C3=C(CCCC3)C2=O)C1(C)C (stereo not drawn)	-	.	.	.	.
CCCCCCC(=O)c1c(O)n(-c2ccccc2OC)c(=O)[nH]c1=O	-	-31	-	-	-
CCOc1ccc(CN2CCCC(C(=O)c3ccccc3OC)C2)cc1 (stereo not drawn)	-	-	-81.3	-	-
CCCCOC(=O)C1=C(N)OC2=C(C(=O)CCC2)[C@]12C(=O)N(C)c1ccccc12	-	-	-53.7	-	-
COc1ccc(Cl)cc1NC(=O)CN1C(=O)CN=C(c2ccccc2)c2cc(Cl)ccc21	-	-	.	-	-
CCOC(=O)NC(C)(C)Cc1ccc(Cl)cc1	-	.	.	.	.
CC(Cc1ccccc1Sc1ccccc1)N(C)C (stereo not drawn)	-	-68.0	-64.5	-	-
CNc1cc(Cl)c2nonc2c1[N+](=O)[O-]	-	-	-109	-	-
Nc1c(C(=O)Nc2ccc(OC(F)(F)F)cc2)sc2nc3c(cc12)N1CCC3CC1	-	-	.	-	-
COc1ccc2c(c1)c(C(=O)O)c(C)n2CC(C)C	-	-	-	-	-
CN1CCN(Cc2ccccc2Sc2ccccc2)CC1	-	-	-51.5	-	52.7
O=C(c1ccc(N2CC3CC(C2)c2cccc(=O)n2C3)c([N+](=O)[O-])c1)N1CCCCC1 (stereo not drawn)	-	-53	-	-	-
CCN(CCO)c1ccc(N=Cc2c(O)n(C)c(=S)[nH]c2=O)cc1	-	-	-	-	75.4
COc1ccc(CCNCc2c(OC)ccc3ccccc23)cc1	-	-	-	-	72.5
CCN(CC(=O)Nc1ccc(NC(C)=O)cc1)C(=O)CSC(c1ccccc1)c1ccccc1	-	-	-	-	44.5
C[C@H](CN1CCOCC1)C(C(=O)N1CCCC1)(c1ccccc1)c1ccccc1	-	.	.	.	.
Cc1ccc(Cl)cc1NC(=O)N(Cc1ccc2c(c1)OCO2)C1CCN(Cc2ccccc2)CC1	-	-	.	-	-
CN(C)c1ccc(/C=C/[N+](=O)[O-])cc1	-	-	-	-	92
C/C(=C\c1ccc(N(C)C)cc1)[N+](=O)[O-]	-	-	-	-	-
CCOC(=O)C1=C(N)Oc2c(c(=O)oc3ccccc23)C12C(=O)N(C)c1ccccc12 (stereo not drawn)	-	-66.7	-	-	-
COc1cc(O)c(C(=O)O)c(-c2cc(O)c(O)cc2C)c1	-	-31	-	-	-
CC(C)Cc1nnc(NC(=O)CCC(=O)N2CCN(CCOC(c3ccccc3)c3ccccc3)CC2)s1	-	-32	-	-	-
COc1ccccc1CN1CCCC(C(=O)c2ccccc2OC)C1 (stereo not drawn)	-	-	-59.4	-	-
N#Cc1ccc(NC(=O)CN2CCCCCC2)cc1Cl	-	-	-	-	-
C[C@@H]1O[C@@H](O[C@@H]2C=C3CC[C@@H]4[C@H](CC[C@]5(C)[C@@H](c6ccc(=O)oc6)CC[C@]45O)[C@@]3(C)CC2)[C@H](O)[C@H](O)[C@H]1O	-	.	.	.	.
SMILES	D3 ag	D1 antag	DRD3 antagonist	D1 potentiator	D1 ag
CCN1C(=O)C(=Cc2ccc(N3CCOCC3)o2)C(=O)N(CC)C1=S	-	-	-	-	66
COc1ccc2c3c1O[C@H]1[C@@H](O)C=C[C@H]4[C@@H](C2)NCC[C@@]341	-	.	.	.	.
[Cl-].[Cl-].[Hg+2]	-	.	.	.	.
CCC(c1nnnn1-c1ccc2c(c1)OCCO2)N1CCC2(CC1)C(=O)NCN2c1ccccc1 (stereo not drawn)	-	.	-50.7	.	.
CC(C)Oc1cccc(NC(=O)c2ccccc2C(F)(F)F)c1	-	.	.	.	.
Clc1ccc(C2(Cn3cncn3)OCCO2)c(Cl)c1	-	.	.	.	.
CC1CCCCN1C(=O)c1ccc(N2CC3CC(C2)c2cccc(=O)n2C3)c([N+](=O)[O-])c1 (stereo not drawn)	-	-	?	-	-
NCc1cccnc1	-	.	.	.	.
CCCCCCCCCC(=O)O[C@H]1CC[C@H]2[C@@H]3CCC4=CC(=O)CC[C@]4(C)[C@H]3CC[C@]12C	-	.	.	.	.
CCOC(=O)c1cccc(C2=C(CNC(=O)c3ocnc3C)[C@H]3CC[C@@H](C2)N3Cc2ccccc2)c1	-	.	-	.	.
CC(C)(C)n1nnnc1C(CCc1ccccc1)N1CCC2(CC1)C(=O)NCN2c1ccccc1 (stereo not drawn)	-	.	-68.3	.	.
NC1CCc2cc(O)c(O)cc2C1 (stereo not drawn)	141.0	-102.0	-	-	76.7
CC(C)(C)OC(=O)c1ncn2c1[C@@H]1CCCN1C(=O)c1c(Br)cccc1-2	-	.	.	.	.
COc1ccccc1CN1CCCC(C(=O)c2ccccc2SC)C1 (stereo not drawn)	-	-	?	-	-
COc1ccc(F)cc1C(=O)C1CCCN(Cc2ccc(O)cc2)C1 (stereo not drawn)	-	-	-65	-	-
C=Cc1ccc(Cn2c(C)c(CNCCc3cc(OC)ccc3OC)c(C(=O)O)c2C)cc1	-	-	.	-	-
CS(=O)(=O)c1ccc(C2=C(CNC(=O)c3ccc([N+](=O)[O-])cc3)[C@H]3CC[C@@H](C2)N3Cc2ccccc2)cc1	-	.	-86	.	.
COc1ccc(C(CNC(=O)Cc2ccc(Cl)c(Cl)c2)N2CCCCC2)cc1 (stereo not drawn)	-	-	-67	-	-
Cc1ccc(Cn2cccc(C(=O)Nc3ccc4c(c3)OCCO4)c2=O)cc1	-	.	.	-	-
O=C(Nc1ccc(C(F)(F)F)cc1)OC1CN2CCC1CC2 (stereo not drawn)	-	-	-	-	30
O=[N+]([O-])c1ccc(N(CCO)CCO)c2c1no[n+]2[O-]	-	.	-99	.	.
CN1C(=O)/C(=C/c2ccc(N3CCCCCC3)o2)C(=O)NC1=S	-	-	-56	-	-
CN1CCN(c2ccc([N+](=O)[O-])c3no[n+]([O-])c23)CC1	-	-38	?	-	33
O=C1NCN(c2ccccc2)C12CCN(C(c1cccc3ccccc13)c1nnnn1C1CCCCC1)CC2 (stereo not drawn)	-	.	-70.1	.	.
CC(N)Cc1ccccc1Sc1ccc(O)cc1 (stereo not drawn)	.	-	.	-	-
SMILES	D3 ag	D1 antag	DRD3 antagonist	D1 potentiator	D1 ag
O=C1C(=O)c2cccc3cccc1c23	-	-	-58.7	-	-
OC1(c2ccc(F)cc2)CC2CCC(C1)N2Cc1nnnn1C1CCCC1 (stereo not drawn)	-	-	-109.8	-	-
CNc1ccc2oc(C[C@H]3O[C@@]4(CC[C@H]3C)O[C@H]([C@H](C)C(=O)c3ccc[nH]3)[C@H](C)C[C@H]4C)nc2c1C(=O)O	-	-45	?	-	419
CCN(CC)c1ccc(N=Cc2c(O)n(Cc3ccco3)c(=O)[nH]c2=O)cc1	-	-	-	-	31.0
COc1ccc(CC(=O)N(CCN(C)C)CC2CCCN(Cc3ccccc3F)C2)cc1 (stereo not drawn)	-	-	-	-	-
COc1cccc(O)c1CN1CCCC(C(=O)c2sccc2C)C1 (stereo not drawn)	-	-	?	-	-
C[C@]12CC[C@H]3[C@@H](CCC4=CC(=O)CC[C@@H]43)[C@@H]1CC[C@@H]2OC(=O)CCc1ccccc1	-	.	.	.	.

Screening data from PubChem BioAssay.
